Laboratory results taken from PubChem BioAssay AID1159580 (chemical genetic matrix, 2015).
The campaign covered roughly 5,500 compounds. About 2,000 (36%) were called active. Roughly 18% stayed inconclusive and do not appear here. The list shows a part of the results. Values without a mark were called inactive. Rule as the data show it: active = normalized growth mostly below about 0.91 (no sharp cut-off); inconclusive = no clear call, values can overlap the other calls; inactive = mostly above about 0.92.

Experiment: chemical genetic growth profiling, strain panel (AID 1159580);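 also: tested at 20 µM; growth read once vehicle control cultures reached saturation at 30 °C; 1 = growth at the plate median or of vehicle wells; lower values mean less growth of the strain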
Settings: S. cerevisiae deletion strains, growth OD
[1] = locus YAL040C, strain CLN3, active compounds read low
[2] = locus YCL061C, strain MRC1 (second series), active compounds read low
[3] = locus YDR363W, strain ESC2, active compounds read low
[4] = locus YER002W, strain NOP16, active compounds read low
[5] = locus YGR078C, strain PAC10, active compounds read low
[6] = locus YMR307W, strain GAS1, active compounds read low
[7] = locus YNL175C, strain NOP13, active compounds read low
[8] = locus YNL197C, strain WHI3, active compounds read low
[9] = locus YNL224C, strain SQS1, active compounds read low
[10] = locus YOR083W, strain WHI5 (second series), active compounds read low
[11] = locus YPL241C, strain CIN2, active compounds read low

SMILES	normalized growth (locus YAL013W, strain DEP1, active compounds read low)	normalized growth [1]	normalized growth [2]	normalized growth (locus YDR150W, strain NUM1, active compounds read low)	normalized growth [3]	normalized growth [4]	normalized growth [5]	normalized growth (locus YGR229C, strain SMI1, active compounds read low)	normalized growth [6]	normalized growth [7]	normalized growth [8]	normalized growth [9]	normalized growth [10]	normalized growth (locus YPL055C, strain LGE1, active compounds read low)	normalized growth [11]	normalized growth (locus YMR263W, strain SAP30, active compounds read low)	normalized growth (locus YNL128W, strain TEP1, active compounds read low)	normalized growth (locus YNL322C, strain KRE1, active compounds read low)
CC(C(O)c1ccc(O)cc1)N1CCC(Cc2ccccc2)CC1 (centres undefined)	0.932	1.03	0.959	0.872 (active)	0.94	1.01	1.01	0.785 (active)	0.994	0.935	1.03	1.03	1.04	0.75 (active)	0.944 (active)			
C[C@@H](CN1CCC(Cc2ccccc2)CC1)[C@@H](O)c1ccc(O)cc1		1.07	0.996		1.01	1.01	0.996		1.05	0.993	0.999	1.02	1		0.99	1	1.03	0.979
